# Screening results deposited in PubChem BioAssay by National Center for Advancing Translational Sciences (NCATS).
# The list is not random: actives were taken first. Their share in the collection is about 19%.
# ELG1 repair inh = qHTS screen for small molecules that inhibit ELG1-dependent DNA repair in human embryonic kidney (HEK293T) cells expressing luciferase-tagged ELG1; HEK293T ELG1-luciferase reporter, luminescence, 16 h; DNA damage induced by 5-fluorouridine; 330,000 tested, 2.3% active; Potency, µM (top dose mostly 46.1 µM), inactives show at the top dose activity change, negative = inhibition, hits mostly inhibitors; further: potency means the concentration at half of the fitted maximal effect; nearly all actives have a fitted effect of over 55% in size
#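 Overnight (16 hr) co-exposure of 2,000 cells/well to 5-fluorouridine and compound at 37 °C preceded detection. Luciferase was quantified via ONE-Glo luminescence; loss of signal denotes inhibition.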
# Giardia kill = Small Molecules that selectively kill Giardia lamblia: qHTS. Giardia lamblia trophozoite viability. activity change, % at 7.66 µM, hits read low. 340,000 tested, 0.15% active. AID 540267, 2011; in the data active means activity change below about -80%; inconclusive means between about -30% and that limit;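 further: parasites exposed to compound for two days anaerobically before the ATP read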
#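 Viability, read as ATP luminescence: trophozoites at 100 cells/well, compound added, 48 hrs anaerobic at 37 deg C, then 15-30 min room-temperature development before reading.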
# DT40 TDP1 CPT = qHTS for Inhibitors of human tyrosyl-DNA phosphodiesterase 1 (TDP1): qHTS in cells in presence of CPT; chicken DT40 Tdp1-/-;hTDP1 cells + 20 nM CPT, ATP luminescence, 48 h; Potency, µM (doses to about 46.2 µM), for inactives: at the highest dose activity change, negative = growth inhibition, usual class: inhibitors; 420,000 tested, 12% active; further: potency means the concentration at half of the fitted maximal effect; nearly all actives have a fitted effect of over 55% in size
#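 Chicken DT40 Tdp1-/- cells complemented with human TDP1, 400 cells/well, exposed to compounds plus 20 nM camptothecin for at least 48 h at 37 C; viability read as ATP content by CellTiter-Glo luminescence.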
# TDP1 cell noCPT = qHTS for Inhibitors of human tyrosyl-DNA phosphodiesterase 1 (TDP1): qHTS in cells in absence of CPT. AID 686978, 2013. Potency, µM (top dose mostly 46.2 µM), inactives show at the highest dose activity change, negative = growth inhibition, actives largely listed as inhibitors. 420,000 tested, 15% active. DT40 Tdp1-/- hTDP1 cells, no CPT, ATP luminescence, 48 h; further: potency means the concentration at half of the fitted maximal effect; nearly all actives have a fitted effect of over 55% in size
#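 Camptothecin absent (DMSO only). Human TDP1-complemented DT40 knockout cells, 400 cells/well, 37 °C for minimum 48 hr; ATP measured via CellTiter-Glo, 30 min dark incubation, luminescence.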
# TDP1 inh = qHTS Assay for Inhibitors of Tyrosyl-DNA Phosphodiesterase (TDP1) | recombinant TDP1, AlphaScreen DNA substrate cleavage | Potency, µM (doses to about 130 µM), inactives show at the top dose activity change, negative = inhibition, actives largely listed as inhibitors | 350,000 tested, 0.28% active; further: potency means the concentration at half of the fitted maximal effect; nearly all actives have a fitted effect of over 40% in size
# Target sequence (Q9NUW8 whole entry, looked up): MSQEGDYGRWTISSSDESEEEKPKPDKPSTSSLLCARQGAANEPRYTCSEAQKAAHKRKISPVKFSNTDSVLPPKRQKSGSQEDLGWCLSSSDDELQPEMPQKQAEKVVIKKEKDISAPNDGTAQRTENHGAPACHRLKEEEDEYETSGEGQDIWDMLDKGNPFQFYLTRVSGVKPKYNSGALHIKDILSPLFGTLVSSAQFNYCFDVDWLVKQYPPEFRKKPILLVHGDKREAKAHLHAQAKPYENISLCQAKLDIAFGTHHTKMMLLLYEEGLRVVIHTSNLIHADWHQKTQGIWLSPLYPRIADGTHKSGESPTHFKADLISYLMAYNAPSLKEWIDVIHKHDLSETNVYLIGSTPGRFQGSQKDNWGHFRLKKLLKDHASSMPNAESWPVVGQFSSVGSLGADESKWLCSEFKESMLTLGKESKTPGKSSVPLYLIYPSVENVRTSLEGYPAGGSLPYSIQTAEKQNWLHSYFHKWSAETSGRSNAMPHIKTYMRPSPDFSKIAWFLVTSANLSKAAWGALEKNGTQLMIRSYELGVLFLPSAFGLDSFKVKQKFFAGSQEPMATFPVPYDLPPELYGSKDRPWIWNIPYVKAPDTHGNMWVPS
#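 E. coli-derived human Tdp1, 1 nM final. Cpd preinc 15 min RT; substrate 15 nM final, 5 min RT; AS bead mix 10 ug/ml final, 10 min RT. Signal loss = tyrosine-FITC cleavage. No-enzyme wells = max signal.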
# IL1B secr inh = qHTS for Inhibitors of Inflammasome Signaling: IL-1-beta AlphaLISA Primary Screen. THP-1 LPS/ATP IL-1B secretion, AlphaLISA, 16 h; active compounds read low. activity change, % at 57.5 µM. 360,000 tested, 4.7% active; in the data active means activity change below about -50%; inconclusive means mostly about -30% to -49%
#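 THP-1 cells pretreated 1 hr with compounds (up to 57.5 uM final), then stimulated with LPS (250 ng/mL final) plus ATP (1.25 mM final); secreted IL-1B measured by AlphaLISA after 16 hr, decreased signal indicating inhibition.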
# Starred values were filed as active, the others as inactive; ? = inconclusive; . = no result given; [ ] = another dose, or the depositor's remark. Unless noted, the call rests on the fitted dose curve; in most records, active means well fitted curve in the direction sought with a large enough effect; inconclusive means small, poorly fitted or top-dose-only effect, or another doubt; inactive means no such curve, though single readings can be large; an effect the other way counts as inactive or inconclusive. On the % scale 0 is the no-effect control and ±100 the full control effect.
SMILES,ELG1 repair inh,Giardia kill,DT40 TDP1 CPT,TDP1 cell noCPT,TDP1 inh,IL1B secr inh
CCOC(=O)c1c(-c2ccc(C)cc2)csc1NC(=O)c1cc2ccccc2oc1=O,?,9,-1%,-19%,13%,7
CNc1n[nH]c(=S)s1,-1%,-2,5%,-10%,.,20
COc1ccc(CNc2cc(C)nc3ccc(OC)cc23)cc1,-8%,-3,?,21µM*,12%,-93*
O=C(Cc1cscn1)N1CCOc2ccc(CN3CCN(c4ccccn4)CC3)cc2C1,.,.,-1%[9.04 µM],-14%,.,.
CCOC(=O)C1(CCOc2ccccc2)CCN(Cc2cccc(F)c2)CC1,-13%,10,16µM*,5.8µM*,.,?
Oc1cccc2ccc(/C=C/c3ccccc3Cl)nc12,?,4,9.2µM*,7.3µM*,.,29
Cc1ccc(CNC(=O)C2CCN(S(=O)(=O)c3ccc4c(c3)CC(C)N4C(=O)C3CCC3)CC2)o1 (stereo not given),-28%,7,?,29µM*,9%,-26
O=C(CCC1CCCN(Cc2cccc(Cl)c2)C1)NCc1ccccc1F (stereo not given),-10%,-5,21µM*,?,.,0
O=CC1=C(c2ccccc2)Oc2ccccc2O1,3%,11,?,?,.,-102*
O=C(Nc1nccs1)c1ccc(N2CCOCC2)c([N+](=O)[O-])c1,?,-13,?,21µM*,10%,-27
CCOc1ccc(NC(=O)N2CC=C(c3c[nH]c4ccccc34)CC2)cc1,.,.,3.7µM*,2.3µM*,6%,.
CCN(C(=O)COC(=O)/C=C/c1c(C)nn(Cc2ccc(C)cc2)c1C)C1CCS(=O)(=O)C1 (stereo not given),-15%,18,5%,0%,5%,30
Cc1cccc[n+]1CCCCCCCCCC[n+]1ccccc1C,?,0,?,3%,-6%,34
Cc1cc2ncn(S(=O)(=O)c3ccc(S(=O)(=O)N4CCOCC4)cc3)c2cc1C,-4%,-4,?,-28%,3%,12
Cc1cc(-c2ccccc2)nc(Oc2ccc(C(C)(C)C)cc2)c1S(C)(=O)=O,-21%,2,?,21µM*,2%,-16
CCN1C(=O)[C@H]2[C@@H](c3ccc(-c4ccc(F)cc4)cc3)N[C@@](C)(C(=O)OC)[C@H]2C1=O,-3%,8,23µM*,21µM*,-14%,-12
CCCCCc1c(-c2ccccc2OC)ncn1CCc1ccccc1OC,.,.,5.2µM*,5.2µM*,.,-95*
CC(C)(C)c1cc(C(=O)NNc2cccc(Cl)c2)n(Cc2ccccc2)n1,1%,-15,?,?,5%,-68*
CCN(C[C@H]1N[C@@](CC)(C(=O)OC)[C@H]2C(=O)N(Cc3ccccc3)C(=O)[C@@H]12)C(=O)Nc1ccc(C(F)(F)F)cc1,26%,?,-9%,6.5µM*,0%,-108*
Cc1ccc(C(=O)N2CC(=O)Nc3ccc(Br)cc3C2c2ccc(F)cc2)cc1C (stereo not given),.,.,?,?,6%,.
Cc1ccc(-c2csc3ncnc(-n4cnc5ccccc54)c23)cc1,10µM*,-12,?,18µM*,5%,?
CC(C)CC(NC(=O)C(CO)NC(=O)C1CCC(=O)N1)C(N)=O (stereo not given),6%,-2,9%,7%,0%,-12
CCN1CCN(C(CNS(=O)(=O)c2ccccc2)c2ccccc2)CC1 (stereo not given),4%,0,-9%,10%,2%,-29
C=CCn1c2ccccc2c(=O)c2cc(C#CC[C@@H](C)O)ccc21,?,-25,8.2µM*,10µM*,-7%,-67*
CN(C)c1ccc(CC(=O)N2CCCCC2c2cc(C(=O)Nc3ccccc3Cl)no2)cc1 (stereo not given),.,.,-110%,?,.,-11
SMILES,ELG1 repair inh,Giardia kill,DT40 TDP1 CPT,TDP1 cell noCPT,TDP1 inh,IL1B secr inh
Cc1cccc(/C(N)=N/OC(=O)c2cccs2)c1,?,-10,-29%,-23%,-2%,22
CCC1=C[C@@H]2CN(C1)Cc1c([nH]c3ccccc13)[C@@](C(=O)OC)(c1cc3c(cc1OC)N(C)[C@H]1[C@@](O)(C(=O)OC)[C@H](OC(C)=O)[C@]4(CC)C=CCN5CC[C@]31[C@@H]54)C2,.,.,0.06µM*,0.053µM*,15%,.
O=C(Cn1c(=O)c2cc(Cl)ccc2n2nncc12)Nc1ccccc1,.,.,-27%,-15%,1%,.
CNC(=S)N(Cc1ccco1)Cc1cc2cc(OC)c(OC)cc2[nH]c1=O,1%,6,3%,0%,3%,-7
Cc1cccc(NC(=O)Cn2c(=O)n(Cc3ccccc3)c(=O)c3oc4ccccc4c32)c1C,.,.,4.6µM*,3.3µM*,3%,.
COc1cccc(NC(=O)CN2C(=O)CSc3ccc(S(=O)(=O)N4CCCCC4)cc32)c1,0%,31,-18%,?,12%,-23
COc1cccc(CC(=O)OCC(=O)NCC(=O)Nc2cccc(C)c2C)c1,14%,-26,-9%,-5%,0%,0
CCCc1cc(=O)oc2c3c(cc(OCC(=O)NCCCn4ccnc4)c12)OC(C)(C)CC3,?,7,16µM*,26µM*,.,0
Cc1ccccc1Oc1ccc2c(c1)[C@@H]1C[C@H](N(C)C(=O)Nc3cc(Cl)cc(Cl)c3)[C@H]([C@H](C)O)C(=O)N1CC2,.,5,?,18µM*,.,?
CN(C)S(=O)(=O)c1ccc2[nH]cc(/C=C/c3nc4ccccc4c(=O)n3-c3ccccc3)c2c1,?,1,5.8µM*,5.2µM*,0%,12
COc1c(C=O)c(O)cc2c1C(=O)c1ccccc1C2=O,.,.,?,?,7%,.
Cc1ccc(NC(=O)CSCC(=O)N2CCCc3ccccc32)cc1,?,6,-11%,-23%,-7%,12
